Measurements from PubChem BioAssay (EPA / NIEHS).
Active and inactive are the calls of the source. How the source made its calls: active means hit-call score of the fitted dose curve at least 0.9, where 1 is the maximum; inactive means score below 0.9.

The compounds below were run against Retinoic acid receptor alpha (Homo sapiens) (UniProt P10276) (assay: ATG_DR5_RAR_CIS: Attagene CIS-FACTORIAL HepG2 Assay for human Retinoic Acid Receptor Alpha (RARE), DR5 submotif (AID 2282934)). Conditions: HepG2 Attagene cis-factorial RARE DR5 reporter, mRNA; actives raise or lower the signal.
Method in brief: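 HepG2 cells transiently transfected with multiplexed reporter units; DR5 cis-element drives reporter through endogenous transcription factors. After 24 h dosing, reporter mRNA quantified by RT-PCR, fluorescent labeling, HpaI digestion and capillary electrophoresis; bidirectional fitting versus DMSO.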

Chain of Retinoic acid receptor alpha (Homo sapiens) (P10276 whole entry, looked up): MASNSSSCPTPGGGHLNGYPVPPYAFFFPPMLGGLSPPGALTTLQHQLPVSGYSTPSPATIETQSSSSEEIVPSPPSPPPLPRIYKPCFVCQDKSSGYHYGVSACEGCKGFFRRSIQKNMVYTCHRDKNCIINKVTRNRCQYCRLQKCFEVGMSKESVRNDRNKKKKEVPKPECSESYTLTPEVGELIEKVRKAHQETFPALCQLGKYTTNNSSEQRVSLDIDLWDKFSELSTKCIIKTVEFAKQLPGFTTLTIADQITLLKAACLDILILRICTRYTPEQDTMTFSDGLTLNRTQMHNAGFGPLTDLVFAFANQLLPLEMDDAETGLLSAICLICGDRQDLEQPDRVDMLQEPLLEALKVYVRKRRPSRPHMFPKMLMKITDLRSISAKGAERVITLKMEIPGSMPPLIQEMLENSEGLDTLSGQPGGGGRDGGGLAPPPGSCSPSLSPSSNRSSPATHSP

SMILES	outcome
Cc1cccc(C)c1[N+](=O)[O-]	inactive
CC[C@]12CCCN3CCc4c(n(c5ccccc45)[C@@](O)(C(=O)OC)C1)[C@@H]32	inactive
COc1cc(C=O)ccc1OC(=O)C(C)C	inactive

What follows are compounds tested against Transcription factor E2F1 (Homo sapiens) (UniProt Q01094) (assay: ATG_E2F_CIS: Attagene CIS-FACTORIAL HepG2 Assay for human E2F Transcription Factor 1 (AID 2282935)). Conditions: HepG2 Attagene cis-reporter, E2F reporter RNA transcripts; actives raise or lower the signal.
Method in brief: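 Endogenous E2F1 activity read through cis-promoter reporter units transfected into HepG2. After 24 h compound treatment, reporter mRNA measured by RT-PCR, HpaI digestion and capillary electrophoresis. Bidirectional fit versus DMSO.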

Chain of Transcription factor E2F1 (Homo sapiens) (Q01094 whole entry, looked up): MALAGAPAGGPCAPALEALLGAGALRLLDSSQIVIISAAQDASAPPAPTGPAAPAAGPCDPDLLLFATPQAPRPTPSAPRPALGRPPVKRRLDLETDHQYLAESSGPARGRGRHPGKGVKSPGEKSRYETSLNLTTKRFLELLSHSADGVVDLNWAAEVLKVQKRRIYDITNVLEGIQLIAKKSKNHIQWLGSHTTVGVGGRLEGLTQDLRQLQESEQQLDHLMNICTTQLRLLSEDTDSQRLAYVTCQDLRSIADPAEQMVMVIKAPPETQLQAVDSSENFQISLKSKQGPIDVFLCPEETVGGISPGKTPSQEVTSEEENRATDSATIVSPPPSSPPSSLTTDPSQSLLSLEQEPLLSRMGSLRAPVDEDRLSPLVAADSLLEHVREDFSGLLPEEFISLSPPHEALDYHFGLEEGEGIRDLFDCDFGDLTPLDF

SMILES	outcome
CO[Si](C)(OC)c1ccccc1	inactive
C=CCOC(=O)CCC1CCCCC1	inactive
CCCCCCCCCCCCCCCCCC(=O)OCC(CC)CCCC (stereo not given)	inactive
CN(C)CCCN	inactive
CC(=O)O[C@H](CC(=O)[O-])C[N+](C)(C)C	inactive
CCN(CC)c1ccc2c(-c3ccccc3C(=O)O)c3ccc(=[N+](CC)CC)cc-3oc2c1	inactive
Cc1cccc(C)c1[N+](=O)[O-]	inactive
NNc1nc(-c2ccc(N)cc2)cs1	inactive
CCCCc1ccc(N)cc1	inactive
CCC(C)CCCC(C)(C)O (stereo not given)	inactive
CC(CCO)CCCC(C)(C)O (stereo not given)	inactive
CC(=O)O[C@]1(C(C)=O)CC[C@H]2[C@@H]3C[C@H](C)C4=CC(=O)CC[C@]4(C)[C@H]3CC[C@@]21C	inactive
BrC1CCC(Br)C(Br)CCC(Br)C(Br)CCC1Br (stereo not given)	inactive
CCCCCCCCC=O	inactive
Nc1cc(N)cc(C(=O)O)c1	inactive
ClCCCl	inactive

SMILES	outcome
Cc1ccc(Nc2ccc(O)c3c2C(=O)c2ccccc2C3=O)cc1	inactive
c1ccc2sc(SN(C3CCCCC3)C3CCCCC3)nc2c1	inactive
COc1nc(C)nc(N)n1	inactive
COc1cc(C=O)ccc1OC(=O)C(C)C	inactive
CCCCCCCCCC=O	inactive
S=C(S)NCCNC(=S)S	inactive
Cc1ccccc1C=O	inactive
OCc1cccnc1	inactive
O=C(O)c1cccc(C(F)(F)F)c1	inactive
CC(=O)OCCOC(C)=O	inactive
O=C(OCc1ccccc1)C(=O)OCc1ccccc1	inactive
O=Nc1ccc(Nc2ccccc2)cc1	inactive
CC(C=O)Cc1ccc(C(C)C)cc1 (stereo not given)	inactive
CC(C)=CCO	inactive
Nc1cc([N+](=O)[O-])ccc1O	inactive
CCC/C=C/C=O	inactive
